What all share (assay type): functional
In assay [1] the test system is Plasmodium falciparum. As to the kind of experiment: GSK_TCMDC: Inhibition of Plasmodium falciparum 3D7 in whole red blood cells, using parasite LDH activity as an index of growth. Test compounds present at 2uM.
Assay [2] relates to Plasmodium falciparum. As to the kind of experiment: GSK_TCMDC: Inhibition of Plasmodium falciparum Dd2 in whole red blood cells, using parasite LDH activity as an index of growth. Test compounds present at 2uM.
Assay [3] deals with HepG2. Nature of the assay: GSK_TCMDC: Percent inhibition of human HepG2 cell line. Test compounds present at 10uM.

By Inhibition is commonly meant the percentage by which the read-out fell short of the control. Read a high Inhibition as a response far below the control. With `Clc1ccccc1C=NN=c1cc[nH]c2ccccc12`, the Inhibition in assay [1] is on record as 100%; in assay [2], 50%; in assay [3] it was 25%.
For `Cl.c1ccc(COc2ccc(Nc3ncnc4ccc(-c5ccc(CN6CCSCC6)o5)cc34)cc2)cc1`, in that order: 94%, 4% and 4%.
For `CC(C)c1ccc(NC(=O)NC2CCN(CCCCCN(C)C(=O)/C=C/c3ccc(Cl)c(Cl)c3)C2)cc1` (stereo not given) the same measures were 99%, 3% and 28%.
`CN(C)Cc1cccc(-c2cc3c(-c4cnn(C)c4)c(Cl)cnc3[nH]2)c1`: the values for the Inhibition in assay [1], in assay [2] and in assay [3] were 96%, 21% and 75%, respectively.
On to `COc1ccc(-c2cnc(N)c(-c3nc4cc(Br)ccc4[nH]3)c2)cc1.O=C(O)C(F)(F)F`, for which the Inhibition in assay [1] worked out at 100%; in assay [2], 3%; in assay [3], 42%.
`O=C(O)/C=C\C(=O)O.OCCN1CCN(C2Cc3ccc(F)cc3Sc3ccc(Cl)cc32)CC1` (stereo not given): the figures for the Inhibition in assay [1], in assay [2] and in assay [3] were 98%, 26% and 56%, respectively.
For `O=c1cc(NCCCNCc2cc(Cl)cc(Cl)c2OCc2ccc(Cl)cc2)[nH]c2ccccc12`, in that order: 98%, 53% and 6%.
For `O=C(O)C(F)(F)F.OC1CCCN(Cc2ccc(-c3ccc(-c4nc5cc(F)ccc5[nH]4)cc3)cc2)C1` (stereo not given), in that order: 100%, 79% and 55%.
For `Cc1c[nH]c2ccc(/C=C/C(=O)NC3CCC(CCN4CCc5ccc(C#N)cc5CC4)CC3)cc12.Cl` (stereo not given) the same measures were 100%, 91% and 9%.
`O=C(Nc1cccc(CN2CCCN(Cc3ccc(O)cc3)CC2)c1)c1ccc2ccccc2n1.O=C(O)C(F)(F)F`: the Inhibition in assay [1] amounted to 90%; in assay [2], 22%; in assay [3], 13%.

The values are drawn from ChEMBL document CHEMBL1157539, “Thousands of chemical starting points for antimalarial lead identification” (Nature, 2010).
